# Reference: publication PMC7862700, “An all-to-all approach to the identification of sequence-specific readers for epigenetic DNA modifications on cytosine”
# Key:
# Experiment in all cases: DAPPL (digital affinity profiling via proximity ligation, sequencing); 10 mM Tris-HCl pH 7.5, 50 mM NaCl, 1 mM DTT, 4% glycerol, room temperature, 30 min; GST-TFs on glutathione beads, 16-mer random dsDNA library, 0.1% formaldehyde crosslink after washing; high values mean tight binding
# FLI1 = biological target: T1, FLI1 (Homo sapiens, UniProt Q01543 1-452); settings: protein: recombinant; tags: N-terminal GST; dsDNA, one strand shown
# T1 sequence: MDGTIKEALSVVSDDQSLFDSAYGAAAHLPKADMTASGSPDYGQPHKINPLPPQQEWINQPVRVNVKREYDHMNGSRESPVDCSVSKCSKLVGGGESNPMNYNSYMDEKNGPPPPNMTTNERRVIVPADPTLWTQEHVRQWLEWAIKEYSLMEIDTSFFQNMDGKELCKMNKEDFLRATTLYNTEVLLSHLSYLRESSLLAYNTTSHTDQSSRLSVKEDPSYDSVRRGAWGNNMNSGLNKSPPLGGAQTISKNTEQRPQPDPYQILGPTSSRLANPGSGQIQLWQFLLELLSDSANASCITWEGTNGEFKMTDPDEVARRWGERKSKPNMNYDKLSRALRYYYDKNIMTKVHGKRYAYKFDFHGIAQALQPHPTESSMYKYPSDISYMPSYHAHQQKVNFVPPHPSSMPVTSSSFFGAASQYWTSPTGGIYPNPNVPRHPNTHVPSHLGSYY
# Method in brief: (§1)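 GST fusions of human transcription factors were expressed in yeast and captured with glutathione beads. Once given DNA barcodes and pooled alongside a tag-only sample, they were incubated for 30 min at room temperature with 200 nmole of a random double-stranded 16-mer DNA library in Tris/NaCl/DTT/glycerol buffer, then washed, crosslinked (0.1% formaldehyde), proximity-ligated, PCR-amplified and sequenced on an Illumina NextSeq500. The binding signal of each hexamer is its read frequency for a factor divided by its frequency for the tag-only sample.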
# ELK1 = biological target: T2, ELK1 (Homo sapiens, UniProt P19419 1-428); settings: protein: recombinant; tags: N-terminal GST; dsDNA, one strand shown
# T2 sequence: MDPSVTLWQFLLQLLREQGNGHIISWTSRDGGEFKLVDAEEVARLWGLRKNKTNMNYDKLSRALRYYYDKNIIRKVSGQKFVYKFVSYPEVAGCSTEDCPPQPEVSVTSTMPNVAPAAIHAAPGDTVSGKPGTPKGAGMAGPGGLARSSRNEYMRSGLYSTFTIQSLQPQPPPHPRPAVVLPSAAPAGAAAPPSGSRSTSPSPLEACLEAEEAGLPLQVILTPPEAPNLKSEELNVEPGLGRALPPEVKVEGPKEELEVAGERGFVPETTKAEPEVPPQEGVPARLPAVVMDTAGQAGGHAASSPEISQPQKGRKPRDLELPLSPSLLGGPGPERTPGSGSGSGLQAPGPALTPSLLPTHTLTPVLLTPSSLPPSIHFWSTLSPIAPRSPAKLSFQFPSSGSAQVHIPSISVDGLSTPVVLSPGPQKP
# Method in brief: as §1
# GABPA = biological target: T3, GABPA (Homo sapiens, UniProt Q06546 1-454); settings: protein: recombinant; tags: N-terminal GST; dsDNA, one strand shown
# T3 sequence: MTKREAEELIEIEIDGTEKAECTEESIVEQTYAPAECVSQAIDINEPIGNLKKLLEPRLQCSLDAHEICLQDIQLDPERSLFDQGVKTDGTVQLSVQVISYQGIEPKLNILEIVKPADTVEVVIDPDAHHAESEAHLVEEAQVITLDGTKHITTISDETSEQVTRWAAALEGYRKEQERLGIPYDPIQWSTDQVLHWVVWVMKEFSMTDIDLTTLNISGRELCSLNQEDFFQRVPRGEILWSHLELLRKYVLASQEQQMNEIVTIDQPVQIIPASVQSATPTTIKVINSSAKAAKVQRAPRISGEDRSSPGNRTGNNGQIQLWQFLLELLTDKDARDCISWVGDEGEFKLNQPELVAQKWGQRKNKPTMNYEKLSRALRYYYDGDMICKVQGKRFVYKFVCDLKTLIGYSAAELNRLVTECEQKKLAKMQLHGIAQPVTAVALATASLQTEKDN
# Method in brief: as §1
# ERG = biological target: T4, ERG (Homo sapiens, UniProt P11308 1-479); settings: protein: recombinant; tags: N-terminal GST; dsDNA, one strand shown
# T4 sequence: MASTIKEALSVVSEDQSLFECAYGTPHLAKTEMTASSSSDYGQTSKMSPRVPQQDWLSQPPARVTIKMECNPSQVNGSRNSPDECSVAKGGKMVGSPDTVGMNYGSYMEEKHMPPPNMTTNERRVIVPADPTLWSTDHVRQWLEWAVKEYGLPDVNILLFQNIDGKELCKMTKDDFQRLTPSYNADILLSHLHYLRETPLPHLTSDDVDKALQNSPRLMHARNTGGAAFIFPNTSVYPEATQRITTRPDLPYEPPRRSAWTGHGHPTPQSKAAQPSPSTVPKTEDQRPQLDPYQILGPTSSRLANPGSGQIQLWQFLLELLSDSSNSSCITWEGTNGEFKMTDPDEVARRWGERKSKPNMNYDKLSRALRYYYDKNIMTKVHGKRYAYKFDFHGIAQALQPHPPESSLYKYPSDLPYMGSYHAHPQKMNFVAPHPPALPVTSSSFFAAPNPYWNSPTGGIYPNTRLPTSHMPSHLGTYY
# Method in brief: as §1
# ELF1 = ELF1 (Homo sapiens, UniProt P32519 1-619); settings: protein: recombinant; tags: N-terminal GST; dsDNA, one strand shown
# Method in brief: as §1
# EHF = biological target: T5, EHF (Homo sapiens, UniProt Q9NZC4 1-300); settings: protein: recombinant; tags: N-terminal GST; dsDNA, one strand shown
# T5 sequence: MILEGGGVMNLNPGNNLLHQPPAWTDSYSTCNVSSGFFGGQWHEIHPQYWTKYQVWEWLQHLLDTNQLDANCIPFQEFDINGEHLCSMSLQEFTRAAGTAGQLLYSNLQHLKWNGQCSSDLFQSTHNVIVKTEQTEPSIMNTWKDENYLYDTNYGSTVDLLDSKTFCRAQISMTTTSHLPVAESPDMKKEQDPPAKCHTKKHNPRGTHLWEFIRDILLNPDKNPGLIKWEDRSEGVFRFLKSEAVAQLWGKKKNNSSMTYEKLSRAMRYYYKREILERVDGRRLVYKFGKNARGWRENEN
# Method in brief: as §1
# SPI1 = SPI1 (Homo sapiens, UniProt P17947 1-270); settings: protein: recombinant; tags: N-terminal GST; dsDNA, one strand shown
# Method in brief: as §1
# SPIB = SPIB (Homo sapiens, UniProt Q01892 1-262); settings: protein: recombinant; tags: N-terminal GST; dsDNA, one strand shown
# Method in brief: as §1
# ELK3 = biological target: T6, ELK3 (Homo sapiens, UniProt P41970 1-407); settings: protein: recombinant; tags: N-terminal GST; dsDNA, one strand shown
# T6 sequence: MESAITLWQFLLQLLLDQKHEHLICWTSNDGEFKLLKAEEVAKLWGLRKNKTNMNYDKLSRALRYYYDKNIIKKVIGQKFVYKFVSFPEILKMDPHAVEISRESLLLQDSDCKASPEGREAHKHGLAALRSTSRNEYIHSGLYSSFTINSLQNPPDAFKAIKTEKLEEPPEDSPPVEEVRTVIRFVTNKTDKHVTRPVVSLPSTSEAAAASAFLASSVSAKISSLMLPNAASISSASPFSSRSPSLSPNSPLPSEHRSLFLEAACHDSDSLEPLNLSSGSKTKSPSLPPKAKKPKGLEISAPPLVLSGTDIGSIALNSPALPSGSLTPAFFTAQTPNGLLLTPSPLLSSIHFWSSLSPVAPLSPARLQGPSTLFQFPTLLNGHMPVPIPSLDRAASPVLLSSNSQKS
# Method in brief: as §1
# FEV = biological target: T7, FEV (Homo sapiens, UniProt Q99581 1-238); settings: protein: recombinant; tags: N-terminal GST; dsDNA, one strand shown
# T7 sequence: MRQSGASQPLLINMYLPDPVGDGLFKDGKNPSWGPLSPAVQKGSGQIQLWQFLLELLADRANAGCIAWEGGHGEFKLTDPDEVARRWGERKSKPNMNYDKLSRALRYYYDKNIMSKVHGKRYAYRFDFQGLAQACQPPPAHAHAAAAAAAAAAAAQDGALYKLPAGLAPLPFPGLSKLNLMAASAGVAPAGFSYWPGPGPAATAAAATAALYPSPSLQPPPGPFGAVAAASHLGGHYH
# Method in brief: as §1
# ETV5 = ETV5 (Homo sapiens, UniProt P41161 1-510); settings: protein: recombinant; tags: N-terminal GST; dsDNA, one strand shown
# Method in brief: as §1
# HSF1 = HSF1 (Homo sapiens, UniProt Q00613 1-529); settings: protein: recombinant; tags: N-terminal GST; chain copies: 3; dsDNA, one strand shown
# Method in brief: as §1
# SPIC = biological target: T8, SPIC (Homo sapiens, UniProt Q8N5J4 1-248); settings: protein: recombinant; tags: N-terminal GST; dsDNA, one strand shown
# T8 sequence: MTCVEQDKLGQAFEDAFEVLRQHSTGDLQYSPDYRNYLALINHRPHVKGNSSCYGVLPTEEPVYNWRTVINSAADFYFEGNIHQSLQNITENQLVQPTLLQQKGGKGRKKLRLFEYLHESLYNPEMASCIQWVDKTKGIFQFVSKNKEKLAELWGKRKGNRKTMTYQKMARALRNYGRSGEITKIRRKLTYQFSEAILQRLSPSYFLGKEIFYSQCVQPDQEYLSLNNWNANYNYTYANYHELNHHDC
# Method in brief: as §1
# ELF4 = ELF4 (Homo sapiens, UniProt Q99607 1-663); settings: protein: recombinant; tags: N-terminal GST; dsDNA, one strand shown
# Method in brief: as §1
# ELK4 = biological target: T9, ELK4 (Homo sapiens, UniProt P28324-2 1-405); settings: protein: recombinant; tags: N-terminal GST; dsDNA, one strand shown
# T9 sequence: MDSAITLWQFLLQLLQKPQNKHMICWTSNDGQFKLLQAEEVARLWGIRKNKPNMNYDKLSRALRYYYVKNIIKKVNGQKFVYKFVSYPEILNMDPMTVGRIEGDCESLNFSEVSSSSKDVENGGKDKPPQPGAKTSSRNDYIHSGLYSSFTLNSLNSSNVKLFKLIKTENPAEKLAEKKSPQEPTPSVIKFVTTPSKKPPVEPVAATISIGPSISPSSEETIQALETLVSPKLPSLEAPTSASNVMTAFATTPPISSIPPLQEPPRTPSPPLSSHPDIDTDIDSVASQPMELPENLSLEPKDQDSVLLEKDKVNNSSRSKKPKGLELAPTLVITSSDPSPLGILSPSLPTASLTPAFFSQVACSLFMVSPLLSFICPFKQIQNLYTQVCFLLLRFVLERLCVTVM
# Method in brief: as §1
# ETV2 = biological target: T10, ETV2 (Homo sapiens, UniProt O00321 1-342); settings: protein: recombinant; tags: N-terminal GST; dsDNA, one strand shown
# T10 sequence: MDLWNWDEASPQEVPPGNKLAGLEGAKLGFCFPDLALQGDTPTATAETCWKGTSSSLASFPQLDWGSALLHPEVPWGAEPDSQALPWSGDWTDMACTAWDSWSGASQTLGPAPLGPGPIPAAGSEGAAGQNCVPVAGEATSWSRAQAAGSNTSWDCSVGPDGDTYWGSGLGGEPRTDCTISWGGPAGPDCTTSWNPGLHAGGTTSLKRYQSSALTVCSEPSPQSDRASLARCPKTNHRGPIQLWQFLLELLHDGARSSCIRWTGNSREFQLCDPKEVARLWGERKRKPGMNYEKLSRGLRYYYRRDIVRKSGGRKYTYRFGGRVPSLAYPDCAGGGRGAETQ
# Method in brief: as §1
# ELF3 = biological target: T11, ELF3 (Homo sapiens, UniProt P78545 1-371); settings: protein: recombinant; tags: N-terminal GST; dsDNA, one strand shown
# T11 sequence: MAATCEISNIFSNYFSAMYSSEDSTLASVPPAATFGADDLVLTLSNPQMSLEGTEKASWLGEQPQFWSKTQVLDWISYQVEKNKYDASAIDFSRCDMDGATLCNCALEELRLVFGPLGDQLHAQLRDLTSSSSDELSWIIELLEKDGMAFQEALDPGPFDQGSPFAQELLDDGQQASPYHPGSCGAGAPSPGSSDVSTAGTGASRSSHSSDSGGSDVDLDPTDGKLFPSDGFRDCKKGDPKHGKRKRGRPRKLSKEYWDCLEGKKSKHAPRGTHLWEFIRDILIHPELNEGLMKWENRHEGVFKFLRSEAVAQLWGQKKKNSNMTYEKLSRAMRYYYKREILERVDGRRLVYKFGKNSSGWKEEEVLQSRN
# Method in brief: as §1
# CRX = CRX (Homo sapiens, UniProt O43186 1-299); settings: protein: recombinant; tags: N-terminal GST; dsDNA, one strand shown
# Method in brief: as §1
# ETV1 = ETV1 (Homo sapiens, UniProt P50549 1-477); settings: protein: recombinant; tags: N-terminal GST; dsDNA, one strand shown
# Method in brief: as §1
# Sequence of HSF1 (Q00613 whole entry): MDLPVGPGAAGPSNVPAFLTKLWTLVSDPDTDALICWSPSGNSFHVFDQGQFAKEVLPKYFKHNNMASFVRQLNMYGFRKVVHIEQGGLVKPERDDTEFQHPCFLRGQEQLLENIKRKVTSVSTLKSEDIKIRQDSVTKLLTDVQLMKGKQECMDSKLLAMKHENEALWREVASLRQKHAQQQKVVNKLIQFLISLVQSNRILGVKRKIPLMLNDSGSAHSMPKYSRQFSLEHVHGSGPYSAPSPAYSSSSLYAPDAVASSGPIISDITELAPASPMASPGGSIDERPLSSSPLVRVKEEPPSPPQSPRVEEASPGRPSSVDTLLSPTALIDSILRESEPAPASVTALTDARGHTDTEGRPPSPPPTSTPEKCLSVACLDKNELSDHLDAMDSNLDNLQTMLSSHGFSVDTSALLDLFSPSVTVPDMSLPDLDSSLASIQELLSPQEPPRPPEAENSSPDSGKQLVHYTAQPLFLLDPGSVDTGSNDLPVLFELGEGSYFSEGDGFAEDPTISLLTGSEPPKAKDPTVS
# Sequence of ELF4 (Q99607 whole entry): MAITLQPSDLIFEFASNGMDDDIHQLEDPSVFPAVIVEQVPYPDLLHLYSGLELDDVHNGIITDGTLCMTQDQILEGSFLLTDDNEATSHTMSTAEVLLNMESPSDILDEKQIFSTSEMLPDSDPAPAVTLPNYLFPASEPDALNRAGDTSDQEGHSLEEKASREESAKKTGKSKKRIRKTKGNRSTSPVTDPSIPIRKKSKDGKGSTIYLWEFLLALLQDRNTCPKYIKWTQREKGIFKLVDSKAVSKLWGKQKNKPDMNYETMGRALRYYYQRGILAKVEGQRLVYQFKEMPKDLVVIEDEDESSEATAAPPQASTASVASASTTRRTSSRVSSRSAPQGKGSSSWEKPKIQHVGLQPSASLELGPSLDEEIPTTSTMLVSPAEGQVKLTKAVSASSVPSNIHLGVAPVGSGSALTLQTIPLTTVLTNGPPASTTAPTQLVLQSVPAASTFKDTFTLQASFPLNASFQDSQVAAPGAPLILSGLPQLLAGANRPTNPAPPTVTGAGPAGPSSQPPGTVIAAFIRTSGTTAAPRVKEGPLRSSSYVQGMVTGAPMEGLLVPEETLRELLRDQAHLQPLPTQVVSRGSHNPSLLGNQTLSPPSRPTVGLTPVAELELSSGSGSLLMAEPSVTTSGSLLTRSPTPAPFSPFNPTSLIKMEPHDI
# Sequence of ETV1 (P50549 whole entry): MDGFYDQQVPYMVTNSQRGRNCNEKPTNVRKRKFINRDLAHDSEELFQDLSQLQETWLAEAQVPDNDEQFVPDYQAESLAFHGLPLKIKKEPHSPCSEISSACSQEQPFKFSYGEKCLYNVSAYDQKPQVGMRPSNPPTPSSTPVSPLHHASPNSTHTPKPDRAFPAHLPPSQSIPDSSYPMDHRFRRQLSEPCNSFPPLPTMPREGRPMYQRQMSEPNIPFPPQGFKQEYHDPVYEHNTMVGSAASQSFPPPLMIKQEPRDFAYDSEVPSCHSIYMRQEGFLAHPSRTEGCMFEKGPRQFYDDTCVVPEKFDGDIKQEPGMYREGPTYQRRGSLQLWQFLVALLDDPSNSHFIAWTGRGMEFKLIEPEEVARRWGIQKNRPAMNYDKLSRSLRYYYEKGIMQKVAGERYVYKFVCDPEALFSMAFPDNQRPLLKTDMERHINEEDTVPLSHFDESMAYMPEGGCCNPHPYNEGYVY
# Sequence of ELF1 (P32519 whole entry): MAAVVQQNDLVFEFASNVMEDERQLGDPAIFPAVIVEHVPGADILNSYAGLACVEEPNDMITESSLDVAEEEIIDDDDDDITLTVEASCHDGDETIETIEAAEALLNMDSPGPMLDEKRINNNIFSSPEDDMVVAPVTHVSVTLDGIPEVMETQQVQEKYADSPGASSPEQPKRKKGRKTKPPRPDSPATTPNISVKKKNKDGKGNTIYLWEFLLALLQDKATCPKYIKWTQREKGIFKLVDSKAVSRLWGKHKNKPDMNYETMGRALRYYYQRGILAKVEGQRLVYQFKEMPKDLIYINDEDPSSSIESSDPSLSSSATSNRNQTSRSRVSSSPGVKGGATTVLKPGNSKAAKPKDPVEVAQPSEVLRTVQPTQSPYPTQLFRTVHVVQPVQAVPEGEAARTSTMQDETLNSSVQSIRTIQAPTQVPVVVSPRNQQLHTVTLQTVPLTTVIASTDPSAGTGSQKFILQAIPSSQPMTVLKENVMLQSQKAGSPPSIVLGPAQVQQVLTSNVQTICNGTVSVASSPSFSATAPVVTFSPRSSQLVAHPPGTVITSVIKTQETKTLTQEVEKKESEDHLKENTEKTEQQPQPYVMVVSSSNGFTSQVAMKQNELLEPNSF
# Sequence of CRX (O43186 whole entry): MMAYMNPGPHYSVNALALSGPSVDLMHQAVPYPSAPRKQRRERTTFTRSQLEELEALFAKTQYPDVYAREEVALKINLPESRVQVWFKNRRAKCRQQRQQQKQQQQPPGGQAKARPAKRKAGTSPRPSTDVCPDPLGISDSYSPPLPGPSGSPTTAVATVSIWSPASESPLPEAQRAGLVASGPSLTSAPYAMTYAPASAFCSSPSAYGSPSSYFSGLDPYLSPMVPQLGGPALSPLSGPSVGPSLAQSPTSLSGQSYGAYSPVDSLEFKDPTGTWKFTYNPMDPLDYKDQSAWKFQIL
# Sequence of SPIB (Q01892 whole entry): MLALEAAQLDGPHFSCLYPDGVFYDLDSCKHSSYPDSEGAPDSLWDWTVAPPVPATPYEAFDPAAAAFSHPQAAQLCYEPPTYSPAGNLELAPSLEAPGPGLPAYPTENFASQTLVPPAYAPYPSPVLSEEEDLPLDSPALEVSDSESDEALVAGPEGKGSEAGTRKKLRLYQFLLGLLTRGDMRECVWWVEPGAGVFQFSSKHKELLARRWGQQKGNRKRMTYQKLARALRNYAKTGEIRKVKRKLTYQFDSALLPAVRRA
# Sequence of ETV5 (P41161 whole entry): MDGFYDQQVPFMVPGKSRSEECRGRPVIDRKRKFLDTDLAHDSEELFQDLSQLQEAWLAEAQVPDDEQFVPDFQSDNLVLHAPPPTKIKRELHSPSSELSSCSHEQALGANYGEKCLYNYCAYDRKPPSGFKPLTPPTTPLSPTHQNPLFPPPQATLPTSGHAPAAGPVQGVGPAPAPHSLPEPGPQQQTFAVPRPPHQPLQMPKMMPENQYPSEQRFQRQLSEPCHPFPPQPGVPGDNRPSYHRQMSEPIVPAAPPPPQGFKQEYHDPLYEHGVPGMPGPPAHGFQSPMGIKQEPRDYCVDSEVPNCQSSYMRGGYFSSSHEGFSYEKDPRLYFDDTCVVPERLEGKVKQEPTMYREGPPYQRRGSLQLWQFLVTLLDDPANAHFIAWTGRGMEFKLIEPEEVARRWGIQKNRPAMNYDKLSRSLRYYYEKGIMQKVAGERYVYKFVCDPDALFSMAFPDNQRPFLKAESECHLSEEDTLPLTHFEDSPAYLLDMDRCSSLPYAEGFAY
sequence,measurement,setting,value
TATATA,binding signal,FLI1,"1.23 fold enrichment (6-mer frequency, TF over GST control)"
same,binding signal,ELK1,"1.37 fold enrichment (6-mer frequency, TF over GST control)"
same,binding signal,GABPA,"1.26 fold enrichment (6-mer frequency, TF over GST control)"
same,binding signal,ERG,"1.3 fold enrichment (6-mer frequency, TF over GST control)"
same,binding signal,ELF1,"1.32 fold enrichment (6-mer frequency, TF over GST control)"
same,binding signal,EHF,"1.32 fold enrichment (6-mer frequency, TF over GST control)"
same,binding signal,SPI1,"1.21 fold enrichment (6-mer frequency, TF over GST control)"
same,binding signal,SPIB,"1.49 fold enrichment (6-mer frequency, TF over GST control)"
same,binding signal,ELK3,"1.17 fold enrichment (6-mer frequency, TF over GST control)"
same,binding signal,FEV,"1.21 fold enrichment (6-mer frequency, TF over GST control)"
same,binding signal,ETV5,"1.28 fold enrichment (6-mer frequency, TF over GST control)"
same,binding signal,HSF1,"1.42 fold enrichment (6-mer frequency, TF over GST control)"
same,binding signal,SPIC,"1.21 fold enrichment (6-mer frequency, TF over GST control)"
same,binding signal,ELF4,"1.31 fold enrichment (6-mer frequency, TF over GST control)"
same,binding signal,ELK4,"1.38 fold enrichment (6-mer frequency, TF over GST control)"
same,binding signal,ETV2,"1.08 fold enrichment (6-mer frequency, TF over GST control)"
same,binding signal,ELF3,"1.35 fold enrichment (6-mer frequency, TF over GST control)"
same,binding signal,CRX,"1.63 fold enrichment (6-mer frequency, TF over GST control)"
same,binding signal,ETV1,"1.18 fold enrichment (6-mer frequency, TF over GST control)"
